Bioassay records deposited in PubChem BioAssay by National Center for Advancing Translational Sciences (NCATS).
Pf growth 96h: inhibits malaria parasite growth, 96 h | P. falciparum luciferase reporter growth, 96 h | Potency, µM (titrated, usually from 28.7 µM), without a hit: top-dose activity change, negative = inhibition, most hits filed as inhibitors | 320,000 compounds, 6.9% hits; also: potency is read from the fitted curve at half-maximal effect; % is scaled to controls: 0 for no effect and ±100 for the full control effect
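Two-generation exposure (96 h) targets delayed-death phenotype. Reporter parasites carrying integrated firefly luciferase, in red cells at 2% hematocrit and 0.05% parasitemia final, kept at 37 C, 5% CO2; luminescence loss indicates inhibition.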
Pf growth 48h: inhibits P. falciparum growth in the first generation, 48 h; P. falciparum luciferase growth in erythrocytes, 48 h; 310,000 compounds, 5.9% hits; Potency, µM (series often up to 28.7 µM), inactives show at the highest dose activity change, negative = inhibition, actives largely listed as inhibitors; AID 504832; also: potency is read from the fitted curve at half-maximal effect; % is scaled to controls: 0 for no effect and ±100 for the full control effect
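In quantitative HTS format, infected erythrocytes bearing luciferase-reporter parasites were treated for a single generation at 37 C. Luminescence after adding detection reagent served as the growth measure.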
Shiga toxin inh: inhibitors of Shiga toxin in Vero cells; Vero cells, Shiga toxin protein synthesis inhibition reporter; AID 2315; 290,000 compounds, 9.2% hits; inhibition, % at 38.7 µM; in the data active = inhibition mostly above about 28%, no sharp cut-off; inactive = mostly below about 43%; also: 0% is about no effect
CHX counter: counter-screen for Shiga toxin inhibitors: cycloheximide protein synthesis inhibition. cell reporter, cycloheximide protein synthesis inhibition counterscreen. max response, %. 300,000 compounds, 12% hits. AID 2314; in the data active = max response mostly above about 13%, no sharp cut-off; inactive = mostly below about 14%; also: read at 38.3 µM for the half of the compounds with a filed dose; 0% is about no effect
* = called active by the depositor; i = inactive; u = inconclusive; x = not tested or not shown; ! = a repeat was not active; [ ] = dose if it differs, or a comment. Compounds with a hit are over-represented: about 21% of the library has one in this group of screens. Unless noted, calls follow the shape of the dose curve; as a rule, active = well fitted inhibition curve with a large enough effect; inconclusive = small, poorly fitted or top-dose-only effect, or another doubt; inactive = no such curve, though single readings can be large or run the other way.

SMILES | Pf growth 96h | Pf growth 48h | Shiga toxin inh | CHX counter
CC1=CN2C(=N)/C(=C/c3ccco3)C(=O)N=C2S1 | 54.5% | 33.4% | 71.6* | 47.0*
Cn1c(N)c(C(=O)COC(=O)CCCOc2ccc(Cl)cc2Cl)c(=O)n(C)c1=O | 23.1% | 0.0% | -6.3 | -1.6
O=[N+]([O-])c1ccc(COc2ccc(-c3[nH]ncc3-c3ccc(Cl)cc3)c(O)c2)cc1 | u | 2.33µM* | -12.8 | -10.4
NNC(=O)c1nc[nH]c1C(=O)Nc1ccccc1 | 10.4µM* | 24.9% | 22.4* | 13.8*
COC(=O)C1=C(C)NC(=O)/C1=C\c1cc(C)n(-c2ccccc2)c1C | u | 0.3% | 102.1* | 34.7*
CC(=O)C(Cc1ccccc1)NC(=O)CN1CCN(Cc2ccccc2)CC1 (stereo not given) | -11.6% | i | -1.1 | 6.5
Cc1ccc(-c2cc(C(=O)N3CCOCC3)c3ccccc3n2)cc1 | x | u | 21.3 | 2.3
Fc1ccccc1NC(=S)Nc1ccc(Br)cc1 | 66.8% | 31.2% | 18.4* | 17.2*
NC(=S)Nc1nccc(-c2cccs2)n1 | 34.4% | 11.1% | 60.9* | 40.8*
CN1CCN(C(=S)Nc2ccc(Cl)cc2Cl)CC1 | 22.2% | x | 11.9 | 16.2*
CCN(CC)c1ccc(C(=O)NN)cc1 | 1.0% | 9.0% | -4.0 | 2.2
CS(=O)(=O)N1CCc2cc(C(=O)Nc3ccccc3Cl)ccc21 | u | 18.1% | 37.5 | 26.7*
O=C(Cc1cccs1)Nc1nc(-c2ccc(F)cc2F)cs1 | u | x | 52.7 | 11.5
Cc1nn2c([nH]c(=O)c3ccccc32)c1C=O | 11.7µM* | u | -8.9 | -2.7
CCOC(=O)c1ccc(NC(=O)Cn2nnc3ccccc32)cc1 | 24.6% | 100.4% | 91.8* | 32.2*
CCOc1ccc2oc(C(=O)O)c(C)c2c1 | 56.0% | 43.9% | 23.0 | 25.8*
O=C(Nc1ccncc1)C1COc2ccccc2O1 (stereo not given) | u | 20.6% | 49.4 | 11.5*
CCN1C=CC2=C(C#N)C(N)C(C#N)(C#N)C(c3ccccc3C(F)(F)F)C2C1 (stereo not given) | u | 2.94µM* | -13.7 | -1.8
Cc1ccc(S(=O)(=O)/N=C2\SC(CC(=O)Nc3ccc(F)cc3)C(=O)N2c2ccccc2)cc1 (stereo not given) | -5.8% | 3.3% | 16.7 | 5.6
CCCc1cc(=O)[nH]c(SCC(=O)c2c(N)n(C)c(=O)n(C)c2=O)n1 | 48.2% | 15.2% | -5.5 | 1.0
CCN1CCc2c(C#N)c(N3CCOCC3)nc(NCCO)c2C1 | u | 9.1% | -20.3 | -5.8
S=C(Nc1ccc(Cl)cc1)N(CCCN1CCOCC1)Cc1ccco1 | 0.0% | 7.8% | -5.7 | -1.7
Cn1c(=O)c2c(nc(NCC3CCCC(CN)C3)n2Cc2ccc(Cl)cc2Cl)n(C)c1=O (stereo not given) | 2.94µM* | 2.94µM* | -7.1 | 0.3
CC(=C/c1ccccc1)/C=C1/SC(N2CCOCC2)=NC1=O | -14.4% | 26.5% | 29.9* | 23.4*
Cc1ccc(C(=O)CSc2nc3ccccc3c(=O)[nH]2)cc1 | 14.7% | x | 4.9 | 14.9*
SMILES | Pf growth 96h | Pf growth 48h | Shiga toxin inh | CHX counter
CN(C)c1cccc(NC(=O)Cc2ccc(F)cc2)c1 | 3.2% | -15.6% | 29.2 | 11.3
CCSc1nnc(N2C(=O)C(O)=C(C(=O)c3ccco3)C2c2cccc(OC)c2)s1 (stereo not given) | u | -7.9% | 90.0* | 38.6*
O=C(Cc1ccc(Cl)cc1)Nc1ccc(CN2CCCCC2)cc1 | 11.7µM* | u | 4.6 | -2.2
O=c1oc2ccccc2cc1-c1nc2c(s1)CCCC2 | 163.7% | 279.1% | 56.0* | 31.2*
Cc1ccc(Cl)cc1N1CCN(C(=O)C2CCCN(S(=O)(=O)c3cnc[nH]3)C2)CC1 (stereo not given) | u | u | 21.3 | -1.4
O=C(CN1CCC(C(=O)c2ccc(F)cc2)CC1)Nc1ccccc1 | u | u | -13.4 | -2.1
Cc1ccc(CNCC(=O)Nc2cccc(S(=O)(=O)NC3=NCCCCC3)c2)cc1 | -1.5% | 8.8% | -5.9 | -2.5
O=C(NC12CC3CC(CC(C3)C1)C2)N1CCC(n2nnc3ccccc32)CC1 | 9.28µM* | u | -11.0 | -3.0
Cc1cccc(C)c1OCc1cc(C(=O)N(Cc2nccn2C)C(C)C)no1 | -5.5% | u | 25.0 | 19.3*
Cc1cc(Cl)c2oc(C(=O)NCC(C)(C)N3CCOCC3)c(C)c2c1 | 22.4% | u | 37.4 | 17.7*
CC(C)(C)NC(=O)NC(=O)COC(=O)C1CCN(S(=O)(=O)c2cccs2)CC1 | u | 9.9% | x | x
Cc1ccc(S(=O)(=O)Nc2ccccc2C(=O)NCC2CCCO2)cc1 (stereo not given) | u | 19.4% | -4.0 | 1.7
CCc1ccc(NC(=O)C2CCCCC2C(=O)O)cc1 (stereo not given) | 8.9% | 17.8% | -3.8 | 6.0
CC(=O)N1c2ccc(S(=O)(=O)NCC3CCC(C(=O)N4CCCC(C)C4)CC3)cc2CC1C (stereo not given) | 1.17µM* | u | -4.6 | -1.9
O=C(CCNC(=O)c1ccccc1Cl)Nc1nc(-c2ccccc2Cl)cs1 | 30.8% | 36.0% | 39.8 | 21.9*
CCN(CC)S(=O)(=O)c1ccc(N2CCCC2)c(NC(=O)C2CCCCC2)c1 | 6.8% | 1.8% | 1.0 | -0.8
COC(=O)C1=C(C)N(Cc2ccccc2)C(=NCCCCO)N[C@H]1c1ccccc1 | u | 40.7% | -5.4 | -1.0
CCOC(=O)c1c(NCCN(C)C)c2ccccc2[nH]c1=O | 97.9% | 57.0% | -9.1 | -0.6
COC(=O)c1cccc(-n2c(C)cc(C=O)c2C)c1C | u | 7.3% | 48.6* | 19.4*
COc1cccc(C2C(C#N)=C(N)OC(C(C)(C)C)=C2C#N)c1 (stereo not given) | u | -10.6% | 15.1 | -3.7
O=C(CNCc1ccccn1)Nc1ccc([N+](=O)[O-])cc1C(=O)Nc1ccccc1F | -10.7% | u | 15.0 | 2.8
Cc1cc2ccccn2c1C(C[N+](=O)[O-])c1ccc(N(C)C)cc1 (stereo not given) | u | u | 27.7 | 5.7
COc1ccc(C(=O)Nc2ccc(NC(=O)c3ccccc3)cc2)cc1S(=O)(=O)N1CCOCC1 | 31.7% | 10.9% | 2.8 | 8.1
C[C@H](N)c1nnc(SCC(=O)N(C)C)o1 | 45.8% | 36.1% | 17.4 | 16.8*
Cc1cc(C)n(CCCNC(=O)CCNS(=O)(=O)c2ccccc2C(F)(F)F)n1 | 20.0% | 11.8% | 3.6 | -1.6
COc1cccc(OCCn2cc(C=O)c3ccccc32)c1 | -21.7% | 70.4% | x | 22.8*
C[C@@H]1Cc2c(Cl)cc(C(=O)N[C@H](Cc3ccccc3)C(=O)O)c(O)c2C(=O)O1 | x | x | -6.0 | -3.5
Cc1cc(-c2nnc(-c3cccc(C(F)(F)F)c3)o2)no1 | 150.2% | 136.8% | 76.6* | 43.8*
Clc1ccc(CSc2snnc2-c2ccccc2)c(Cl)c1 | u | 15.1% | 98.5* | 43.3*
O=c1[nH]c(CSc2nnc3ccccn23)nc2cc(C(F)(F)F)ccc12 | 0.6% | 24.2% | 36.0 | -2.9
